HADH2 inh: qHTS Assay for Inhibitors of HADH2 (Hydroxyacyl-Coenzyme A Dehydrogenase, Type II) | 3-hydroxyacyl-CoA dehydrogenase type-2 (Homo sapiens), Q99714 | recombinant HADH2, NADH fluorescence, beta-hydroxybutyryl-CoA | Potency, µM (highest dose often 57.1 µM), hits mostly inhibitors | hit rate 3.4% among 73,000 | AID 886, 2007; note: nearly all actives have a fitted effect of over 60% in size
Target sequence (Q99714 whole entry, looked up, one chain of several): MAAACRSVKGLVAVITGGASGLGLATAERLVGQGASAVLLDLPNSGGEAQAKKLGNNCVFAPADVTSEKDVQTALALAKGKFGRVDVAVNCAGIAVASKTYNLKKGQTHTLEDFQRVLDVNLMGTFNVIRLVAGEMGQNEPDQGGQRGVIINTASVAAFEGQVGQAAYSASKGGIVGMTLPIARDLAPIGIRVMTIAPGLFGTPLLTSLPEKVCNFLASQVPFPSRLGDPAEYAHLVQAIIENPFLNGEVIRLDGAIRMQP
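20 nM HADH2 + cpd, 15 min RT; add 1 mM NAD+/90 uM beta-hydroxybutyryl-CoA; kinetic fluorescence 360/450 nm, 4 min. Tris-HCl pH 9.0, 0.01% Tween-20.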
ERK AVP inh: qHTS Assay for Inhibitors of the ERK Signaling Pathway using a Homogeneous Screening Assay. HEK293-V1b, vasopressin-stimulated pERK AlphaScreen. Potency, µM (highest dose often 57.5 µM), usual class: inhibitors. hit rate 0.99% among 72,000. AID 995, 2007; note: nearly all actives have a fitted effect of over 55% in size
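HEK293 cells stably expressing V1b receptor, seeded overnight in 1% FBS, were treated with compounds for 30 min at 37C, then stimulated 5 min with 25 nM vasopressin; phospho-ERK read by AlphaScreen SureFire after lysis.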
15-hLO inh: qHTS Assay for Inhibitors of 15-hLO (15-human lipoxygenase); Polyunsaturated fatty acid lipoxygenase ALOX15 (Homo sapiens), P16050; purified 15hLO-1, xylenol orange hydroperoxide absorbance; Potency, µM (titrated, usually from 57.1 µM), most hits filed as inhibitors; hit rate 1.4% among 74,000; AID 887, 2007; note: nearly all actives have a fitted effect of over 55% in size
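Readout: Fe(III)-xylenol orange absorbance, 573-to-405 nm ratio as reaction progress. Enzyme 40 nM purified human 15hLO-1, substrate 50 uM arachidonic acid, 6 min RT after 15 min compound preincubation; Hepes pH 7.5 buffer with Triton X-100.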
HSD17B inh: qHTS Assay for Inhibitors of HSD17B4, hydroxysteroid (17-beta) dehydrogenase 4; 3-hydroxyacyl-CoA dehydrogenase type-2 (Homo sapiens), Q99714; recombinant HSD17B10, NADH fluorescence kinetic; Potency, µM (highest dose often 57.1 µM), usual class: inhibitors; hit rate 7.6% among 75,000; AID 893, 2007;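 note: the protocol describes HADH2 (HSD17B10) and not the HSD17B4 of the title; nearly all actives have a fitted effect of over 70% in size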
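Activity followed as NADH fluorescence increase (ex 360, em 450 nm) every 30 seconds for 4 min, using final 90 uM beta-hydroxybutyryl CoA and 1 mM NAD+. Recombinant His-tagged enzyme, 20 nM, pH 9.0 Tris buffer, 15 min compound preincubation.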
Bst PK mod: Pyruvate Kinase; purified pyruvate kinase, luminescence ATP production; ribose 5-phosphate activator present at AC10; Potency, µM; hit rate 1.2% among 51,000; in the data active = potency below about 11 µM; inconclusive = mostly about 12 µM to 25 µM;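 the screen sought inhibitors and activators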
FLuc inh: qHTS Assay for Inhibitors of Firefly Luciferase. hit rate 2.2% among 72,000. Luciferin 4-monooxygenase (Photinus pyralis), P08659. purified firefly luciferase, luminescence, 8 min. Potency, µM (top dose mostly 57.1 µM), actives largely listed as inhibitors; note: nearly all actives have a fitted effect of over 40% in size
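Here, luciferase activity is measured as luminescence following an 8 min room-temperature reaction at 10 uM ATP, pH 7.2. Every library sample is titrated.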
A number is an active result; . = inactive; ? = inconclusive; / = no result given; [ ] = remark or other dose. Sampled rows, rich in hits. Any-hit rate of the full collection: about 11%. Unless noted, calls come from the whole dose curve; as a rule, active = well fitted curve in the direction sought with a large enough effect; inconclusive = small, poorly fitted or top-dose-only effect, or another doubt; inactive = no such curve, though single readings can be large; an effect the other way counts as inactive or inconclusive.

SMILES	HADH2 inh	ERK AVP inh	15-hLO inh	HSD17B inh	Bst PK mod	FLuc inh
N#C/C(=C\c1ccc(O)c(O)c1)C(=O)NCCc1ccccc1	.	?	6.3µM	20µM	/	.
O=C(NCCO)c1ccc2[nH]c3c(c2c1)CCCC3	.	.	.	.	/	16µM
N#Cc1c(-c2ccccc2Cl)cc(C2CC2)nc1N	/	/	/	/	.	.
O=C(O)c1cccc(N=Nc2c(S(=O)(=O)O)ccc3c2C(=O)c2ccccc2C3=O)c1O	.[11.4 µM]	.[11.5 µM]	.[11.4 µM]	?	/	.[11.4 µM]
O=c1cnc2cnc(N3CCNCC3)nc2n1CCc1ccccc1	.	.	.	32µM	/	.[11.4 µM]
COc1ccc(-c2nc3cnc(OC)nc3n(-c3ccc(OC)cc3)c2=O)cc1	.	.	.	.	/	.[11.4 µM]
CCCCNc1nc(C)nc2c1nc(-c1ccccc1)n2C1CCN(Cc2ccccc2)C1 (configuration not stated)	.	.	.	?	/	/
O=C(Nc1nc2c(ccc3ccccc32)s1)c1ccco1	?	13µM	?	.	/	.
O=C(Cc1cccs1)N1CCN(c2ccccn2)CC1	.	.	.	?	/	.
O=C(Cn1nnc(-c2ccc(CN3CCOCC3)cc2)n1)N1CCCc2ccccc21	.	.	.	.	5.56	.
COCC(=O)Nc1nc2ccc(C)cc2s1	.	.	.	.	.	20µM
CCCC(=O)Nc1cccc(-c2nc3ccccc3o2)c1	?	.	.	25.1µM	.	.
COc1cc2cc(CN(Cc3cccnc3)C(=O)NCc3ccccc3)c(=O)[nH]c2cc1OC	.	.	.	25µM	.	.
O=C(O)[C@H](/C=C\c1ccccc1)c1ccccc1	.[11.4 µM]	.[11.5 µM]	.[11.4 µM]	.[11.4 µM]	/	.[11.4 µM]
Cc1ccc(SCN2CCCCC2)cc1 (tested in a mixture with another compound)	.[11.4 µM]	.[11.5 µM]	.[11.4 µM]	.[11.4 µM]	/	.[11.4 µM]
O=C1c2ccccc2C(=O)N1CCCSc1nc2ccccc2o1	.[11.4 µM]	?	.[11.4 µM]	25µM	/	.
OCc1ccncc1.OCc1ccncc1.[Cl][Pt]([Cl])([Cl])[Cl]	?	.[11.5 µM]	.[11.4 µM]	?	/	.[11.4 µM]
CCCCn1c(=NC(=O)c2ccco2)c(C(=O)OCC)cc2c(=O)n3ccccc3nc21	.	.	.	25µM	.	.
O=C(CN1C(=O)c2cccc3cccc1c23)Nc1ccccc1C(=O)NCc1ccco1	.	.	.	32µM	/	.
O=C(Nc1ccccc1)N1CCCC2(CCN(C(=O)c3ccco3)CC2)C1	.	.	.	.	/	.[11.4 µM]
O=C(COC(=O)c1cccnc1)c1ccc(Cl)cc1	.	.	.	.	/	16µM
OCC1OC(c2ccc3c(c2)OCO3)C=CC1Oc1cc(Cl)cc(Cl)c1 (configuration not stated)	.[11.4 µM]	.[11.5 µM]	.[11.4 µM]	.[11.4 µM]	/	/
Cc1cc2nn(-c3cccc4ccccc34)nc2cc1N	25µM	.	?	16µM	.	.
O=C(Nc1ccccc1-c1nc2ccccc2s1)c1ccco1	?	.	.	32µM	/	.
CN1CCc2c(sc(/N=C/c3ccco3)c2C(N)=O)C1	32µM	.	.	32µM	/	.
SMILES	HADH2 inh	ERK AVP inh	15-hLO inh	HSD17B inh	Bst PK mod	FLuc inh
Cn1c(=O)c(CCc2ccccc2)nc2cnc(N3CCNCC3)nc21	?	.	.	32µM	/	.[11.4 µM]
COC(=O)[C@@]1(Cc2ccccc2)[C@H]2c3cc(C(=O)N4CCCC4)[nH]c3C[C@H]2CN1C(=O)c1ccccc1	.	.	/	.	/	/
CN(C)c1ccnc2sc(C(=O)NCc3ccccc3)c(N)c12	.	.	?	.	/	.
O=C(NC1=NCCS1)c1ccncc1	.	.	.	.	.	.
C=CCn1c(CCC(=O)O)ccc1-c1ccc(OC)cc1	.	.	12.6µM	?	.	.
O=Cc1cccc(Br)c1	.	.	.	.	/	/
C=C(C)C1Cc2c(ccc(C(=O)O)c2O)O1 (configuration not stated)	/	.	.	.	/	/
COC(=O)[C@H]1C[C@@H]1[C@H](NS(=O)(=O)c1ccc(-c2ccccc2)cc1)c1ccccc1	.	.	/	.	/	/
N#CC1=C2SCN(Cc3ccco3)CN2C(=O)CC1c1c(F)cccc1Cl (configuration not stated)	1.3µM	.	?	?	/	.
Cc1cccc2cc3ccc4ccccc4c3cc12	.[11.4 µM]	.[11.5 µM]	.[11.4 µM]	3.2µM	/	.[11.4 µM]
COc1cc(OC)cc(-c2cc3nc4c(c(N5CCN(c6cnccn6)CC5)n3n2)CCCC4)c1	?	.	.	31.6µM	/	.
COc1ccc(C2(O)CC3CCC(C2)N3c2nc(C)cc(C)c2C#N)cc1 (configuration not stated)	.	.	.	25µM	.	.
C=CC(C1=CC(=O)C(OC)=CC1=O)c1ccccc1 (configuration not stated)	/	.	3.2µM	?	/	/
NCCC[C@@H](CC(=O)N[C@@H]1CCCC[C@H]1C(=O)N[C@H](CC(=O)N[C@@H](CCC(=O)O)CC(=O)O)Cc1c[nH]c2ccccc12)NC(=O)C[C@H](CO)NC(=O)[C@@H]1CNCC[C@H]1N	.	/	/	/	/	/
CCOC(=O)c1sc2nc(C)cc(C)c2c1N	25µM	/	.	25µM	/	/
CC(C)=NO[C@@H](C)c1cn([C@@H]2COC[C@@H]2O)nn1	.[11.4 µM]	.[11.5 µM]	.[11.4 µM]	.[11.4 µM]	/	.[11.4 µM]
CCCCCCCCCCCC(CC1OC(=O)C1CCCCCC)OC(=O)C(CC(C)C)NC=O (configuration not stated)	/	.	.	?	/	/
COC1(C#CC2C=CC(OC(C)=O)C(COC(C)=O)O2)CCCCC1 (configuration not stated)	.[11.4 µM]	.[11.5 µM]	.[11.4 µM]	.[11.4 µM]	/	/
O=C(/C=C/c1ccc(O)cc1)c1ccccc1O	/	3.98µM	10µM	.	/	/
OC[C@H]1O[C@@H](OC[C@H]2O[C@@H](O)[C@H](O)[C@@H](O)[C@@H]2O)[C@H](O)[C@@H](O)[C@@H]1O	/	.	.	.	/	/
CC(=O)c1ccc[nH]1	/	.	.	.	/	/
c1csc(Cn2c(-c3cccs3)nc3ccccc32)c1	20µM	.	.	25µM	.	.
COc1ccccc1C(=O)N1CCN(c2ccccn2)CC1	.	/	.	?	/	/
CCc1cccc(NC(=O)Cn2ncn3c(cc4ccccc43)c2=O)c1	.	.	.	31.6µM	.	.
O=C(Nc1cccc(Br)c1)c1ccn[nH]1	.	.	10µM	.	/	.
CC(=O)c1sc(NC(=O)c2ccccc2F)nc1C	?	/	?	.	/	16µM
C=CC(C1=CC(=O)C(OC)=C(OC)C1=O)c1ccccc1 (configuration not stated)	/	.	?	?	/	/
CN1CCN(c2ncc3nc(CCc4ccccc4)c(=O)n(CCc4ccccc4)c3n2)CC1	.	.	.	?	/	.[11.4 µM]
C=C(C)CC1(c2ccccc2)Oc2ccccc2-c2nc3cc(Cl)c(Cl)cc3nc21 (configuration not stated)	.[11.4 µM]	.[11.5 µM]	.[11.4 µM]	?	/	/
CC(C)CN1CC2(CCN(C(=O)c3cccc(F)c3)CC2)C1	?	.	.	.	/	.[11.4 µM]

Bioassay records: PubChem, National Center for Advancing Translational Sciences (NCATS)
